Gli-Sufu antag: antagonists of Gli-Sufu signaling | 340,000 tested, 0.74% active | Sufu-KO-LIGHT fibroblasts, Gli luciferase reporter luminescence | inhibition, % at 5 µM;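 active = inhibition above about 55%, limit read from the data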;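 note: 0% = DMSO-treated cells and 100% = wells with medium but no cells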
Jurkat NFkB inh: inhibitors of the PMA/ionomycin-induced NF-kB reporter in Jurkat cells. PMA/ionomycin-induced NF-kB luciferase reporter, luminescence. inhibition, % at 4 µM. 330,000 tested, 0.53% active. AID 435003; in the data active = inhibition above about 50%
Shn3 inh set2: Schnurri-3 reporter inhibition in Clone20 osteoblasts; Clone20 osteoblast Shn3 3'UTR firefly luciferase, 24 h; inhibition, % at 12.5 µM; 360,000 tested, 0.52% active;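 active = mean inhibition of at least 75% with every replicate also reaching 75%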;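 note: 0% = median of neutral control wells and 100% = pilot-screen positive control compound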
Mdm2-MdmX inh: inhibitors of human Mdm2/MdmX interaction; SaOS-2 split-luciferase Mdm2/MdmX complementation, luminescence; inhibition, % at 8 µM; 330,000 tested, 3% active; AID 485346;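 active = inhibition of at least 50% at 8 µM in the primary screen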
Target sequence (O15151 whole entry, looked up): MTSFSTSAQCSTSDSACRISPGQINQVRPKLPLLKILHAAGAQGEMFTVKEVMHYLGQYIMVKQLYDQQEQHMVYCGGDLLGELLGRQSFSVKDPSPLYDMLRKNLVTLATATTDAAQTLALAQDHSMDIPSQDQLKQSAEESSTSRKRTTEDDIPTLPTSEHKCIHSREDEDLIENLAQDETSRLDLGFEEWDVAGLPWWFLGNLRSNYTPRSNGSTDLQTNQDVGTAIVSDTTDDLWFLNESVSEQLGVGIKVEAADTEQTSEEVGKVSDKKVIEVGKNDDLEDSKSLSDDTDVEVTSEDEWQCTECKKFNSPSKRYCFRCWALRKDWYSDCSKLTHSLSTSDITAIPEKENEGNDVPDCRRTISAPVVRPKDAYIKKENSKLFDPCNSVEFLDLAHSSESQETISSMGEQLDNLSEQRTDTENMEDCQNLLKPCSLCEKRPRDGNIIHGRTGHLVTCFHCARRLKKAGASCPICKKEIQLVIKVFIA
Target sequence (Q00987 whole entry, looked up): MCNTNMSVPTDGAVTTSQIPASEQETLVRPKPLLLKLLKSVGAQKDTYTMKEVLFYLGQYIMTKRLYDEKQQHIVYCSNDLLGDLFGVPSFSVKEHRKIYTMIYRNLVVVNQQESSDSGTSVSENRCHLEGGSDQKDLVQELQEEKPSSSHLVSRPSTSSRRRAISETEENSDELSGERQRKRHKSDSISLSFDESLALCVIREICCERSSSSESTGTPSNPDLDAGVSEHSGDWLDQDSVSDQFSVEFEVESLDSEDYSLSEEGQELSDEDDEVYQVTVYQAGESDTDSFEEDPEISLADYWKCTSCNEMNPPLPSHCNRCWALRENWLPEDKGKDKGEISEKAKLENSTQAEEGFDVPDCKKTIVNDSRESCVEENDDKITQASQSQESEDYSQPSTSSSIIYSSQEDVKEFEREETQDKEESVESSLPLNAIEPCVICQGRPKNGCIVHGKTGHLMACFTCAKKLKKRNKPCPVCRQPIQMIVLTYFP
697 NFkB inh: inhibitors of the PMA/ionomycin-induced NF-kB reporter in 697 B cells; 697 B-cell NF-kB luciferase reporter, 16 h; 330,000 tested, 0.33% active; inhibition, % at 4 µM; in the data active = inhibition above about 35%
Jurkat NFkB conf: lowers PMA/ionomycin-induced NF-kB signal in Jurkat cells | shares compounds with Jurkat NFkB inh | Jurkat NF-kB luciferase, 16 h | inhibition, % at 4 µM | 2,700 tested, 27% active | AID 435020;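 active = inhibition reaching about 45% at 4 µM in either replicate, limit read from the data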;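 note: plate controls were PMA/ionomycin stimulated DMSO wells for no effect and unstimulated DMSO wells for full effect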
Numbers without * were called inactive; nt = no result shown. Rows were chosen to be rich in hits. Some 3.8% of all compounds tested hit in one or more screens of this group.

SMILES | Gli-Sufu antag | Jurkat NFkB inh | Shn3 inh set2 | Mdm2-MdmX inh | 697 NFkB inh | Jurkat NFkB conf
COc1ccc(C(=O)Nc2ccccc2C(=O)NCC2CCCO2)cc1 (centres undefined) | -1 | -5 | -5 | -8 | -9 | nt
O=C(COC(=O)c1cccc(OC(F)F)c1)Nc1cccc(S(=O)(=O)N2CCCC2)c1 | -4 | 63* | -14 | 15 | 1 | 11
CN(C)c1c([N+](=O)[O-])cc(N2C(=O)C=CC2=O)cc1[N+](=O)[O-] | -3 | nt | 35 | nt | nt | nt
NNC(=O)COc1ccccc1F | -1 | 96* | -20 | 6 | -1 | 2
O=C(c1cc(-c2cccc(O)c2)on1)N1CCCCC1 | -3 | -160 | -45 | -143 | -184 | -88
Cc1cnccc1CNC(=O)C1CCC(=O)N(Cc2ccc(Cl)cc2)C1 (centres undefined) | -8 | 15 | -20 | -7 | 4 | nt
C=C1C(=O)O[C@H]2[C@H]1[C@H](OC(=O)/C(C)=C\C)C[C@]1(CO1)[C@@H]1[C@H](OC(C)=O)C=C(C)[C@]21O | 9 | nt | -22 | nt | nt | nt
CCCCOC(=O)Nc1ccc(N2CCCCC2)cc1 | -94 | -182 | -54 | -165 | -163 | -95
Cc1ccc(-c2nc3ccccc3n3nnnc23)cc1 | 7 | nt | -4 | nt | nt | nt
O=C(Nc1ccc(F)cc1)c1ccc(CN2CCc3ccccc3C2)cc1 | 1 | 58* | 28 | 24 | -13 | 42
CC(C)c1cc(C(=O)Nc2cccc(Cl)c2)no1 | -49 | -232 | -46 | -145 | -141 | -91
Cc1nn(CC(=O)NCc2ccc(OC(C)C)cc2)c(=O)c2cc(-c3ccccc3)nn12 | -3 | 15 | -16 | 49 | -1 | nt
Cn1c(-c2ccc(F)c(F)c2)cc2onc(-c3ccccc3)c2c1=O | -127 | -180 | -52 | -236 | -183 | -94
CN(CC(=O)NCCc1ccc(Cl)cc1)S(=O)(=O)c1cccs1 | -16 | -2 | -26 | 2 | 10 | nt
COc1cc(C(=O)OCCc2cc3ccccc3c(=O)o2)cc(OC)c1OC | 5 | 58* | -3 | 48 | -73 | 58*
CCOC(=O)N/N=C/c1c(C)nn(-c2cccc(C(F)(F)F)c2)c1Cl | 19 | 51* | 12 | 35 | -44 | 46
CC(=O)Oc1ccccc1/C=C/c1ccc2ccccc2[n+]1C | 8 | -45 | -156 | -205 | -10 | nt
Cn1c(SCC(=O)Nc2ccccc2Br)nnc1-c1cnccn1 | -12 | -1 | -9 | -6 | -17 | nt
CN(C)S(=O)(=O)c1cccc(NC(=O)COC(=O)c2ccc3ccccc3n2)c1 | -2 | 60* | 10 | -7 | 19 | 9
Cc1nc2c(C)c(C)c(C)c(C)c2nc1C | 2 | 10 | 12 | -34 | 14 | nt
CCN(CC)S(=O)(=O)c1ccc(C(=O)N2CCN(C(=O)c3ccco3)CC2)cc1 | -3 | 16 | -5 | -17 | 19 | nt
COc1ccc(-c2cc(-c3cc(C)ccc3O)[nH]n2)cc1 | 43 | 77* | -19 | -63 | 10 | 38
O=C(CN1CCCCC1)Nc1ccc(Br)cc1[N+](=O)[O-] | -16 | -13 | -19 | -17 | 2 | nt
CC(=Nc1ccc(Br)cc1)c1sc2ccccc2c1O | -113 | -201 | nt | -356 | -130 | -13
Cc1ccc2c(c1)C1CN(C)CCC1N2S(=O)(=O)c1cc(C(F)(F)F)ccc1Cl (centres undefined) | -2 | -4 | -3 | 8 | 9 | nt
SMILES | Gli-Sufu antag | Jurkat NFkB inh | Shn3 inh set2 | Mdm2-MdmX inh | 697 NFkB inh | Jurkat NFkB conf
Cc1cccc(NC(=O)c2cc3ccccc3o2)c1 | -88 | -173 | -33 | -178 | -50 | -96
Cc1ccc(C(=O)NCC(=O)N2CCCCCCC2)cc1C | -13 | -13 | -23 | 5 | 1 | nt
CC(C)c1ccc(/C=N/NC(=O)c2ccccc2Cl)cc1 | -47 | 52* | -4 | 44 | -104 | 10
COc1cc(CCC(=O)Nc2nnc(C)s2)cc(OC)c1OC | -9 | 52* | -11 | 49 | -36 | 27
COc1ccc(/C=C2/C(=O)OCc3cc(OC)c(OC)cc32)cc1 | 4 | 55* | 7 | 41 | -68 | 48*
Cc1nc(-c2ccccc2)sc1-c1ccn[nH]1 | -139 | -185 | -16 | -195 | -201 | -118
COc1ccccc1-c1ccc(Nc2ccc(C(=O)N3CCOCC3)cc2)nn1 | -12 | -8 | 18 | 1 | 5 | nt
Cc1ccc(C(=O)/C=C\Nc2ccc(C)c(C)c2)cc1 | -62 | -162 | -52 | -199 | -146 | -18
Cc1c(CC(=O)N2CCC(O)CC2)c(=O)oc2cc3c(cc12)CCC1(CCCCC1)O3 | nt | nt | -7 | nt | nt | nt
CC(C)(C)C(=O)N1CCN(c2ccc3c(c2)C2CC3CCN2C(=O)OCc2ccccc2)CC1 (centres undefined) | nt | nt | -4 | nt | nt | nt
Cc1cc(C)c2c(N)c(C(=O)Nc3ccc(F)cc3)sc2n1 | -78 | -155 | -46 | -128 | -154 | -32
COc1ccc(/C=N/NC(=O)c2cccnc2)cc1CN1CCCc2ccccc21 | nt | 2 | -18 | 10 | 25 | nt
CCc1ccc(NC(=O)c2cc(C(C)C)on2)cc1 | -40 | -215 | -82 | -130 | -155 | -128
Cn1c(-c2nnn(-c3ccc(F)cc3)n2)cc2ccccc21 | nt | -140 | nt | -243 | -142 | nt
CSc1ccc(/C=C/C(=O)Nc2ccccc2)cc1 | -160 | -240 | 46 | -74 | -110 | -149
Clc1ccc(-c2cn3c(n2)-c2ccccc2C3)cc1Cl | -139 | -158 | -21 | -243 | -246 | -112
Cc1cccnc1Nc1nc(-c2ccc(O)cc2O)cs1 | -41 | -77 | -59 | 5 | -62 | nt
Cc1cc(N/C=C/C(=O)c2ccccc2)ccc1Br | -88 | -167 | -33 | -40 | -248 | -120
COc1ccccc1C(=O)NCCNc1ccc([N+](=O)[O-])cc1Cl | 31 | -1 | 32 | 20 | -1 | nt
CC(C)c1ccc(/C=N/Nc2ccc(C(=O)O)cc2)cc1 | -43 | 55* | 28 | -48 | -233 | 46
O=C(CSc1nc(=O)n2ccccc2n1)OCc1ccccc1 | -5 | -11 | 5 | -2 | -3 | nt
CC(=O)c1cc2c(cc1NC(=O)Cn1nc(-c3ccc(C)cc3)ccc1=O)OCO2 | 19 | 53* | -6 | 40 | -19 | 14
COc1ccc(OCC(=O)N2CCN(C(=O)c3ccc(F)cc3)CC2)cc1 | -17 | 4 | -2 | -25 | -31 | nt
Cc1ccc(C(=O)C=CC=Cc2ccccc2)cc1 | nt | nt | -12 | nt | nt | nt
Cc1cccn2cc(-c3cc4ccccc4oc3=O)nc12 | -75 | -152 | -6 | 17 | -205 | -81
SMILES | Gli-Sufu antag | Jurkat NFkB inh | Shn3 inh set2 | Mdm2-MdmX inh | 697 NFkB inh | Jurkat NFkB conf
Fc1ccccc1Cn1nnc(-c2ccc3c(c2)OCO3)n1 | -150 | -162 | -83 | -151 | -150 | -127
CN(C)c1ccc(N/C=C/C(=O)c2ccccc2)cc1 | -49 | -171 | 13 | -41 | -100 | -49
COc1cc(/C=C2\SC(=S)N(CCC(=O)NC3CCCC3)C2=O)cc(OC)c1OC | -13 | 19 | -9 | 44 | 8 | nt
Cn1c(=O)n(C)c2cc(N3CCOCC3)c(NC(=O)c3cccc(Cl)c3)cc21 | 31 | 8 | -3 | 32 | -1 | nt
CC1CCN(C(=O)c2cc3c(ccc4ccccc43)o2)CC1 | -53 | -181 | -52 | -116 | -208 | -113
CCn1c(O)c(/C=C2\C=Nc3ccccc32)sc1=Nc1ccc(C)cc1 | -2 | 62* | 12 | 12 | -1 | 2
c1ccc2oc(-c3csc(N4CCOCC4)n3)cc2c1 | -101 | -221 | -20 | -121 | -216 | -23

Screens (PubChem BioAssay)
